rRNA inh HTS: selective bacterial rRNA inhibition in E. coli; E. coli WT GFP vs humanized-ribosome RFP mutants, fluorescence, 24 h; hits give low values; DMSO median 0, no signal -100; GFP signal change (wild-type ribosome), % (test concentration not listed); 350,000 compounds, 1.6% hits; AID 720706;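 active means significant combined selectivity score with lowered wild-type GFP, culture density cut under 30%, mutant RFP and density less affected; inactive means any of these conditions unmet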
PGC1a acetyl inh: PGC1a acetylation modulation, inhibitor mode; 350,000 compounds, 0.17% hits; inhibition, % at 15.6 µM; U2OS PGC1a acetylation, AlphaScreen anti-acetyl-lysine; with virally co-expressed GCN5 acetyltransferase; AID 651687;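 active means every replicate shows inhibition of at least 40%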
SIRT5 inh: sirtuin-5 (human) deacylase inhibition; Purified SirT5, succinyl-peptide AMC, trypsin-coupled fluorescence; inhibition, % at 15 µM; 330,000 compounds, 1.1% hits; in the data active means inhibition above about 15%
Target sequence (Q9NXA8 whole entry, looked up): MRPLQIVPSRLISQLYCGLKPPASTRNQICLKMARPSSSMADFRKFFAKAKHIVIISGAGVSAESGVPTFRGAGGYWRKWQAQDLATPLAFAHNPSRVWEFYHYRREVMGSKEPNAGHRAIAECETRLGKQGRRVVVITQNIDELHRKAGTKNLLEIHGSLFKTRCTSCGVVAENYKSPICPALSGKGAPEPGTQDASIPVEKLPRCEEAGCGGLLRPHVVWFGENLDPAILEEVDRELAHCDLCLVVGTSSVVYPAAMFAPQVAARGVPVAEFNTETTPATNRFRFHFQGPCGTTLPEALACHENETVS
PAX8 reporter: lowers PAX8-driven luciferase in RMG-I cells; RMG-I TPO-luciferase reporter, SteadyGlo, 24 h; 360,000 compounds, 1.2% hits; inhibition, % at 12.6 µM;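 active means mean replicate inhibition at least 60% with every replicate also reaching 60%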;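 further: luciferase light reporting Pax8 driven TPO promoter activity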
LGR2 inh: inhibitors of bursicon-induced Drosophila LGR2 receptor cAMP signaling | 380,000 compounds, 0.35% hits | HEK293 LGR2, CRE-luciferase, bursicon-stimulated, 4 h | inhibition, % at 9.99 µM;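 active means drop in luminescence signal, shown as inhibition above about 50% in the replicate tests, limit read from the data, passing the limit was not always enough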;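 further: agonist challenge used bursicon conditioned medium at about half maximal strength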
EWS-Fli block: blocks EWS/Fli oncoprotein-driven transcription | AID 651661 | A673 NR0B1-luciferase reporter, viability-normalised | inhibition, % at 12.6 µM | 350,000 compounds, 0.67% hits;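 active means mean inhibition of at least 50% after viability correction, with every replicate also passing that limit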;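 further: firefly luciferase signal divided by Alamar Blue viability fluorescence both relative to DMSO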
A number is an active result; ! = not confirmed by another sample. Sampled rows, rich in hits. Any-hit rate of the full collection: about 3.4%.

Results for O=C(NC1CCS(=O)(=O)C1)c1cccc(Br)c1 (stereo not given) ?
rRNA inh HTS: inactive; SIRT5 inh: 17; PAX8 reporter: inactive; LGR2 inh: inactive; EWS-Fli block: inactive

Results for C[C@@H]1CCCCO[C@@H](CN(C)S(=O)(=O)c2cccs2)[C@H](C)CN([C@@H](C)CO)C(=O)c2cc(NC(=O)Nc3ccccc3)ccc2O1 ?
rRNA inh HTS: inactive; PGC1a acetyl inh: inactive; SIRT5 inh: inactive; PAX8 reporter: inactive; LGR2 inh: inactive; EWS-Fli block: inactive

Results for Cc1nn(CC(N)=O)c(=O)c2ccccc12 ?
PGC1a acetyl inh: inactive

What do the screens show for `COc1cccc(/C=N/NC(=O)CSc2cccc3cccnc23)c1`?
rRNA inh HTS: inactive; PGC1a acetyl inh: inactive; SIRT5 inh: inactive; PAX8 reporter: inactive; LGR2 inh: inactive; EWS-Fli block: inactive

How did C[C@H](CO)N1C[C@H](C)[C@H](CN(C)S(=O)(=O)c2ccccc2)OCCCC[C@H](C)Oc2ccc(NC(=O)Nc3ccc(C(F)(F)F)cc3)cc2C1=O do in these assays?
rRNA inh HTS: inactive; PGC1a acetyl inh: inactive; SIRT5 inh: inactive; PAX8 reporter: 74; LGR2 inh: inactive; EWS-Fli block: inactive

Results for Cc1cc(S(=O)(=O)Nc2nc(CN3CCOCC3)nc3sc4c(c23)CCC4)cc(C)c1C ?
rRNA inh HTS: inactive; SIRT5 inh: inactive; PAX8 reporter: inactive; LGR2 inh: inactive; EWS-Fli block: inactive

How did COc1ccccc1NC(=O)CSc1ccc(-c2cccs2)nn1 do in these assays?
rRNA inh HTS: -27; SIRT5 inh: inactive; PAX8 reporter: inactive; LGR2 inh: inactive; EWS-Fli block: inactive

How did C[C@H](NC(=O)C[C@H]1C=C[C@@H](NC(=O)Cc2ccccn2)[C@@H](CO)O1)c1ccccc1 do in these assays?
rRNA inh HTS: inactive; PGC1a acetyl inh: inactive; SIRT5 inh: inactive; LGR2 inh: inactive

Results for O=C(C[C@H]1CC[C@@H](NC(=O)c2ccccc2)[C@H](CO)O1)NCCc1ccncc1 ?
rRNA inh HTS: inactive; PGC1a acetyl inh: inactive; SIRT5 inh: 31.9; LGR2 inh: inactive; EWS-Fli block: inactive

Results for Cc1ccc(CN2CCN(Cc3cnn(-c4ccc(Cl)cc4)c3)CC2CCO)o1 (stereo not given) ?
rRNA inh HTS: inactive; SIRT5 inh: 25.6; PAX8 reporter: inactive; LGR2 inh: inactive; EWS-Fli block: inactive

How did O=C(C[C@@H]1CC[C@H](NC(=O)Cc2cccnc2)[C@@H](CO)O1)Nc1ccccc1 do in these assays?
rRNA inh HTS: inactive; PGC1a acetyl inh: inactive; SIRT5 inh: inactive; LGR2 inh: inactive; EWS-Fli block: inactive

Results for C[C@@H]1CN([C@@H](C)CO)C(=O)c2cc(NC(=O)Nc3cccc4ccccc34)ccc2O[C@@H]1CN(C)S(=O)(=O)c1cn(C)cn1 ?
rRNA inh HTS: inactive; PGC1a acetyl inh: inactive; SIRT5 inh: inactive; LGR2 inh: inactive; EWS-Fli block: inactive

What do the screens show for `COc1ccc(S(=O)(=O)Nc2ccc3c(c2)C(=O)N([C@@H](C)CO)C[C@@H](C)[C@H](CN(C)S(=O)(=O)c2ccccc2)OCCCC[C@H](C)O3)cc1`?
rRNA inh HTS: inactive; PGC1a acetyl inh: inactive; SIRT5 inh: 22.1; PAX8 reporter: inactive; LGR2 inh: inactive; EWS-Fli block: inactive

What do the screens show for `COc1ccc(CC(=O)Nc2nccs2)cc1OC`?
PAX8 reporter: inactive; LGR2 inh: inactive

How did O=C1C=C(N2CCOCC2)c2ccccc2C1=O do in these assays?
rRNA inh HTS: inactive; SIRT5 inh: inactive; PAX8 reporter: 74; LGR2 inh: inactive; EWS-Fli block: inactive

What do the screens show for `CCc1ccccc1NC(=S)NCC1CCN(c2ccc(OC)cc2)C1` (stereo not given)?
rRNA inh HTS: -18; PGC1a acetyl inh: inactive; SIRT5 inh: inactive; PAX8 reporter: inactive; LGR2 inh: inactive; EWS-Fli block: inactive

What do the screens show for `Cc1ccc2nc(Nc3nc(C)cc(C(F)(F)F)n3)nc(C)c2c1`?
PGC1a acetyl inh: inactive; PAX8 reporter: inactive

How did Cc1ccc(S(=O)(=O)Nc2ccccc2C(=O)NCc2cccnc2)cc1 do in these assays?
rRNA inh HTS: inactive; PGC1a acetyl inh: 91.4; SIRT5 inh: inactive; PAX8 reporter: inactive; LGR2 inh: inactive; EWS-Fli block: inactive

Results for CN1CCN(c2ccc(-c3ccc4ccccc4n3)cc2)CC1 ?
rRNA inh HTS: inactive; PGC1a acetyl inh: inactive; SIRT5 inh: inactive; PAX8 reporter: 94; LGR2 inh: 102; EWS-Fli block: 93

What do the screens show for `COc1ccc(/C=C2\CCC/C(=C\C=N\N(C)C)C2=O)cc1`?
rRNA inh HTS: -20; PGC1a acetyl inh: inactive; SIRT5 inh: inactive; PAX8 reporter: inactive; LGR2 inh: inactive; EWS-Fli block: inactive

What do the screens show for `Cc1nn(CC(O)COc2ccc3c(c2)CCC3)c(C)c1Br` (stereo not given)?
PGC1a acetyl inh: inactive; PAX8 reporter: inactive

Results for Cc1ccc(S(=O)(=O)N2[C@@H](c3ccccc3F)C(C(=O)O)=CC[C@H]2c2ccc3c(c2)OCO3)cc1 ?
rRNA inh HTS: -21; SIRT5 inh: inactive; PAX8 reporter: inactive; LGR2 inh: inactive; EWS-Fli block: inactive

How did O=C(NCC[C@@H]1CC[C@@H](NS(=O)(=O)c2ccccc2)[C@@H](CO)O1)c1cc(Cl)cc(Cl)c1 do in these assays?
rRNA inh HTS: -16!; PGC1a acetyl inh: inactive; SIRT5 inh: inactive; PAX8 reporter: inactive; LGR2 inh: inactive; EWS-Fli block: inactive

How did CCCNC(=O)N1CC2(CN(C(=O)C3CCC3)C2)c2c([nH]c3cc(OC)ccc23)[C@@H]1CO do in these assays?
rRNA inh HTS: inactive; PGC1a acetyl inh: inactive; LGR2 inh: inactive; EWS-Fli block: inactive

How did COc1cccc(CN2CC3(CN(C(C)=O)C3)c3c(n(C)c4cc(OC)ccc34)[C@@H]2CO)c1 do in these assays?
rRNA inh HTS: inactive; PGC1a acetyl inh: inactive; SIRT5 inh: inactive; LGR2 inh: inactive; EWS-Fli block: inactive

What do the screens show for `Cc1ccc(S(=O)(=O)Nc2ccc3c(c2)C(=O)N([C@@H](C)CO)C[C@@H](C)[C@H](CN(C)S(=O)(=O)c2ccc(F)cc2)OCCCC[C@@H](C)O3)cc1`?
rRNA inh HTS: inactive; PGC1a acetyl inh: inactive; SIRT5 inh: 18.2; PAX8 reporter: inactive; LGR2 inh: inactive; EWS-Fli block: inactive

How did COc1ccccc1-c1cnc2c(c1)C(=O)N([C@@H](C)CO)C[C@H](C)[C@@H](CN(C)Cc1cccnc1)O2 do in these assays?
rRNA inh HTS: inactive; PGC1a acetyl inh: inactive; SIRT5 inh: inactive; LGR2 inh: inactive; EWS-Fli block: inactive

Results for C[C@@H]1CCCCO[C@@H](CN(C)S(=O)(=O)c2ccccc2)[C@@H](C)CN([C@H](C)CO)C(=O)c2cc(NC(=O)Nc3ccc(C(F)(F)F)cc3)ccc2O1 ?
rRNA inh HTS: inactive; PGC1a acetyl inh: inactive; SIRT5 inh: inactive; PAX8 reporter: inactive; LGR2 inh: inactive; EWS-Fli block: inactive
